Screens from PubChem.
Nrf2 inh – blocks Nrf2 signaling; A549 ARE-Fluc reporter, luciferase luminescence, 18-24 h; Potency, µM (top dose mostly 46 µM), most hits filed as inhibitors; 360,000 tested, 2.1% active; AID 504444; also: nearly all actives have a fitted effect of over 60% in size
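A549 ARE_Fluc cells (5000/well, 5% FBS OPTI-MEM) pre-incubated 2 h, then treated with compounds 18-24 h at 37C/5% CO2 in concentration-response. CellTiter-Fluor viability read first; BugLite luciferase luminescence after 15 min at room temperature gives Nrf2 activity.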
12-LOX inh – inhibitors of human 12S-lipoxygenase ALOX12; P18054; purified 12hLO, xylenol orange hydroperoxide absorbance; Potency, µM (top dose mostly 108 µM), hits mostly inhibitors; 580,000 tested, 1.1% active; AID 1671190
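Purified human 12hLO (150 nM final) in 25 mM Hepes, 0.01% Triton X-100, pH 7.0 was preincubated 15 min at room temperature with compound. Then 40 uM arachidonic acid was added, 30 min. Hydroperoxide was read by Fe-XO absorbance ratio 573/405 nm.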
A549 tox – A549 cytotoxicity, counter-screen for Nrf2 inhibitors. A549 ARE-Fluc cells, CellTiter-Fluor viability, 18-24 h. Potency, µM (titrated, usually from 46 µM), most hits filed as inhibitors. 390,000 tested, 0.16% active
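Cytotoxicity counterscreen: CellTiter-Fluor fluorescence was measured in A549 ARE_Fluc cells after 18-24 h of compound exposure in a concentration series. The subsequent BugLite luminescent read reports ARE-luciferase activity.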
Nrf2 ARE act – activates Nrf2 signaling; AREc32 ARE-luciferase reporter (MCF7-derived line), luminescence, 24 h; Potency, µM (doses to about 46.1 µM), usual class: activators; 410,000 tested, 0.31% active; AID 624171; also: nearly all actives have a fitted effect of over 65% in size
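Quantitative high-throughput format: AREc32 reporter cells, 1000 per well, received compound by pin transfer and were incubated 24 hr at 37 deg C, 5% CO2, before Steady-Glo luminescence detection.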
IDH1 R132H inh – inhibitors of human mutant IDH1 R132H; Potency, µM (top dose mostly 76.6 µM), most hits filed as inhibitors; O75874; 390,000 tested, 0.093% active; AID 602179; IDH1-R132H enzyme, NADPH consumption, diaphorase/resazurin fluorescence; also: nearly all actives have a fitted effect of over 65% in size
Target sequence (O75874 whole entry R132H, stated change not applied): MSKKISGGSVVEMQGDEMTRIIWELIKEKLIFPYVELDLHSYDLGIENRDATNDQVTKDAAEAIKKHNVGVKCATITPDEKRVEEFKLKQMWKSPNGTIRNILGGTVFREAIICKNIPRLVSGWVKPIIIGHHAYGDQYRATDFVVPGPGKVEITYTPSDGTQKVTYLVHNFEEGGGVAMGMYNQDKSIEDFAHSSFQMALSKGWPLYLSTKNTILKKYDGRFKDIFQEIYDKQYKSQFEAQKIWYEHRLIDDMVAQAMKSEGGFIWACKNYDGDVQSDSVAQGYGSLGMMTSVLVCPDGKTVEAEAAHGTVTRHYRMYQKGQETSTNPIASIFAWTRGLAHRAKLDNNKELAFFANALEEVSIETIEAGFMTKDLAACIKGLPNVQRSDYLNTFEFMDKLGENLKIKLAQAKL
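IDH1-R132H (0.5 ug/mL) preincubated 30 min with compound, then NADPH (0.016 mM) and alpha-KG (2 mM) added; 80 min at RT, pH 7.5. Remaining NADPH coupled via diaphorase/resazurin to fluorescence (540/590 nm); concentration-response curves normalized to no-enzyme control.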
LDHA inh – LDHA (human) enzyme inhibition; P00338; purified LDHA, NADH/diaphorase-resazurin fluorescence; active compounds read low; activity change, % (values are at about 110 or 230 µM); 480,000 tested, 0.15% active; AID 1347041; in the data active = activity change below about -30%; inconclusive = mostly about -25% to -30%
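Remaining NADH was detected by diaphorase (0.133 mg/mL) converting 37 µM resazurin to fluorescent resorufin, read at 0 and 20 minutes. The preceding 5-minute room-temperature reaction used 2 nM LDHA, 0.2 mM sodium pyruvate and 0.06 mM NADH at pH 7.4.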
Hits are given with their value; n = inactive; u = inconclusive; x = no result shown; ! = a repeat was not active. This is a sample that favours compounds with a hit; in the whole collection about 2.7% have one here. Unless noted, calls follow the shape of the dose curve; as a rule, active = well fitted curve in the direction sought with a large enough effect; inconclusive = small, poorly fitted or top-dose-only effect, or another doubt; inactive = no such curve, though single readings can be large; an effect the other way counts as inactive or inconclusive.

SMILES	Nrf2 inh	12-LOX inh	A549 tox	Nrf2 ARE act	IDH1 R132H inh	LDHA inh
Cc1ccc(C)c(Nc2nc3c(S(=O)(=O)c4ccc(Br)cc4)nnn3c3ccsc23)c1	u	u	u	n	n	n
CC(=O)Nc1nc(CC(C)C)cc(-c2ccco2)c1C#N	n	13µM	n	u	n	n
COc1cccc(C(=O)NC(=S)Nc2ccc(N3CCCC3)cc2)c1	x	u	n	n	n	n
O=C(N/N=C/C(Cl)=C/c1ccccc1)c1ccccc1F	u	n	n	u	n	n
Cc1noc(/C=C/c2cccnc2)c1[N+](=O)[O-]	18.4µM	n	u	n	n	n
Oc1cccc(Nc2c3ccccc3nc3ccccc23)c1	23.1µM	u	u	n	n	n
CCNC(=S)N(CCc1c(C)[nH]c2ccc(Cl)cc12)Cc1ccco1	20.6µM	n	u	n	n	n
CCOC1=CC2=C(C(=O)C(Cl)=CC2=O)[C@@H]2CN(S(=O)(=O)c3ccc(C)cc3)[C@@H](c3ccccc3)[C@H]12	x	0.891µM	x	u	x	n
O=C(CN1CCN(c2ccc(C(F)(F)F)cn2)CC1)Nc1nc(-c2ccc(F)c(F)c2)cs1	x	n	x	x	x	n
O=c1cc(C(F)(F)F)[nH]c2c(C(F)(F)F)cccc12	18.4µM	x	u	n	n	n
COc1ccc(NC(=O)COc2ccc(/C(C)=N/O)cc2)cc1	x	u	x	x	x	n
CCOC(=O)c1c(NC(NC(=O)C(C)C)C(Cl)(Cl)Cl)sc2c1CCC2 (stereo not given)	23.1µM	n	u	n	n	n
Clc1ccccc1-c1nn2c(-c3ccncc3)nnc2s1	8.2µM	x	n	n	n	n
Cc1ccc(S(=O)(=O)N2CCCC2c2cc(C(C)C)no2)cc1C (stereo not given)	x	n	x	x	x	n
O=C(C[n+]1ccc(Cl)c2ccc(Cl)cc21)c1ccc(F)cc1	x	x	x	x	x	n
Cc1nnc(Sc2cc(NCCCO)c([N+](=O)[O-])c3nonc23)s1	n	u	n	n	n	n
C=CCSc1ccccc1C(=O)Nc1ncn[nH]1	n	u	n	u	n	n
O=C1Nc2ccccc2N=C(c2ccccc2)C1Br (stereo not given)	u	40µM	n	n	n	n
O=C(CSc1ccc(-c2ccco2)nn1)N1CCCCC1	u	n	n	u	n	n
COc1ccc(N2CCN(CC(O)COc3c(OC)cccc3OC)CC2)cc1 (stereo not given)	n	40µM!	n	n	n	n
C=CCN1C(=O)C(=O)N(Cc2coc(-c3ccc(C)cc3)n2)C1=O	x	u	x	x	x	n
O=C(O)c1cc(-c2ccc(Cl)s2)nc2c(Cl)cccc12	x	u	x	x	x	n
O=c1cc(C2=CCOCC2)oc2c(-c3cccc4[nH]ccc34)nccc12	x	35µM	x	x	x	x
CC(C)OC(=O)c1ccc(NCc2cc(O)ccc2O)cc1	n	u	n	12.6µM	n	n
CC(Nc1ccc([N+](=O)[O-])cn1)c1ccc(Cl)cc1Cl (stereo not given)	x	56µM	x	x	x	n
SMILES	Nrf2 inh	12-LOX inh	A549 tox	Nrf2 ARE act	IDH1 R132H inh	LDHA inh
O=S(=O)(c1ccc2ccccc2c1)N(Cc1ccco1)Cc1cccs1	x	50.1µM	x	x	x	n
Cc1cccc(C)c1NC(=O)CN(C)CC(=O)NC(=O)NCC(F)(F)F	x	n	x	x	x	n
CS(=O)(=O)N1CCCc2cc(C(=O)c3cc4cc(Cl)ccc4o3)ccc21	x	n	x	x	x	n
CCOc1ccc(CNc2nc(NCc3ccc(OCC)cc3)n(C(=O)CC(C)C)n2)cc1	x	u	x	x	x	n
CCCn1c(N2CCC(Cc3ccccc3)CC2)nc2c1c(=O)[nH]c(=O)n2C	x	n	u	n	n	n
Cc1cc(C)c2c(N)c(C(=O)NN3CC(=O)N(c4cccc(Cl)c4)CC3=O)sc2n1	n	n	n	n	n	n
COC(=O)N/N=C/c1ccc([N+](=O)[O-])s1	6.5µM	n	10µM	n	n	n
Cn1c(-c2cccc(Br)c2)cnc1NCc1ccccc1O	n	14.1µM	n	n	n	n
CCOc1ccc(C=NNc2ccc(S(=O)(=O)Nc3ccccc3C(=O)O)cc2[N+](=O)[O-])cc1OC	n	x	n	n	u	n
CC(C)C[C@H](Nc1ncnc2sc3c(c12)CCCC3)C(=O)O	x	u	x	x	x	n
Cc1cccc2sc(N(CCCN(C)C)C(=O)c3ccc4ncsc4c3)nc12	n	u	n	n	n	n
Cc1cc(Cl)ccc1NC(=S)NCCc1ccc(Cl)cc1	n	22.4µM	n	n	n	n
CC1(C)CC2CC(C)(CN2/C=C/C(=O)C(F)(F)F)C1 (stereo not given)	x	u	x	x	x	n
Cc1c(-c2ccc(Br)cc2)nc2ccccn12	u	n	n	3.98µM	n	n
O=S(=O)(c1ccccc1)N1CCN(CC(O)COc2ccc3c(c2)CCC3)CC1 (stereo not given)	16µM	n	n	n	n	n
O=C(CCC(=O)N1CCN(c2ccc(F)cc2)CC1)N1CCN(c2ccc(F)cc2)CC1	u	1.8µM	n	n	n	n
C=CC[C@H]1CC=C[C@H](CC=C)[N+]1(C)C	x	7.1µM!	x	x	x	n
CC(=Nc1ccc(Cl)cc1N)c1c(O)cc(C)oc1=O	x	35µM	x	x	x	x
CCCNS(=O)(=O)c1ccc(N2C(=O)CCS2(=O)=O)cc1C	x	n	x	x	x	n
CN1/C(=C/c2cccc[n+]2CCO)Sc2ccccc21	u	44.7µM	n	n	n	u
CN(C)C(CNC(=O)c1cc(S(=O)(=O)N(C)Cc2ccccc2)ccc1Cl)c1ccco1 (stereo not given)	14.6µM	n	n	n	n	n
CCOc1ccccc1NC(=O)Nc1ccc2c(c1)OCO2	n	n	n	n	n	n
CN(C)c1cccc(C(=O)N/N=C2/CCSc3ccc(F)cc32)c1	x	u	x	x	x	n
CCN1CCC(N(Cc2ccco2)C(=O)Nc2cc(Cl)ccc2C(=O)OC)CC1	x	6.3µM	x	x	x	n
O=[N+]([O-])c1ccccc1/C=N/Nc1nccnc1Cl	x	n	n	6.3µM	n	n
Cc1cc(NC(=O)c2ccc(Cl)c(S(=O)(=O)N3CCCCC3)c2)no1	23.1µM	n	n	n	n	n
COc1ccccc1C#CC1=CC(=O)C[C@H](c2ccc(F)cc2)C1	x	u	x	u	n	n
